According to PubChem BioAssay:
For part of these data: Entries with a potency or affinity are not part of this list. Calls of active or inactive are those of the source.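 Rule for the calls, unless noted: active = dose curve with midpoint inside tested range, moderate steepness, plateau gap beyond fit error, low compound glow and bead-link interference; inactive = the rest.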

Key:
[1] = biological target: Cell division control protein 42 homolog (Homo sapiens) (UniProt P60953); test: activated mutant Cdc42 GTP-binding inhibitors, dose response, biochemical, multiplex bead flow cytometry, Bodipy-FL-GTP (AID 1333;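 active = fitted half-maximal concentration within the tested dose range, moderate curve steepness, a statistically real signal drop, and little compound fluorescence or tag-binding interference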)
Cell division control protein 42 homolog (Homo sapiens), sequence (P60953 whole entry, looked up): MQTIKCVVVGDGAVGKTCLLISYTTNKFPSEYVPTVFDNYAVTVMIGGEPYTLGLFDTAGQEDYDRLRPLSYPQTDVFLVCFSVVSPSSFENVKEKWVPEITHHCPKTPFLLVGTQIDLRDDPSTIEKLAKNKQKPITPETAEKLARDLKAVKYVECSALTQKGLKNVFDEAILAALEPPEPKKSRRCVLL

[2] = biological target: Cell division control protein 42 homolog (Homo sapiens) (UniProt P60953); test: wildtype Cdc42 GTP-binding inhibitors, dose response, biochemical, multiplex bead flow cytometry, Bodipy-FL-GTP (AID 1334;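 active = fitted half-maximal concentration within the tested range, moderate curve steepness, significant signal drop, and little compound fluorescence or bead-linkage interference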); conditions: bead-based flow cytometry, Bodipy-FL-GTP binding to GST-Cdc42; at 100 µM (top of the series) unless noted
[3] = biological target: GTPase HRas (Homo sapiens) (UniProt P01112); test: inhibitors of GTP binding to wildtype Ras, dose response, biochemical, multiplex bead flow cytometry (AID 1335;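 active = fitted half-maximal concentration within 10 nM to 100 µM, steepness 0.5 to 2, significant signal drop, low assay interference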); conditions: bead-based flow cytometry, Bodipy-GTP binding to GST-Ras; at 100 µM (top of the series) unless noted
GTPase HRas (Homo sapiens), sequence (P01112 whole entry, looked up): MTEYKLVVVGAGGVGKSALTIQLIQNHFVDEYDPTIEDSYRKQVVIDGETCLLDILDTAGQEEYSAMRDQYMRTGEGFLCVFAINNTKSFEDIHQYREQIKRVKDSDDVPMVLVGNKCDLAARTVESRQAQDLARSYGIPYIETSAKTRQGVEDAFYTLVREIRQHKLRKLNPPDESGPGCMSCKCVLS

[4] = tested on: Ras-related protein Rab-7a (dog), GTP binding; test: Rab7 GTP binding inhibitors, potency, dose response, biochemical, wildtype, multiplex bead flow cytometry (AID 1336; call rule not given here)
[5] = biological target: Ras-related C3 botulinum toxin substrate 1 (Homo sapiens) (UniProt P63000); test: wildtype Rac1 GTP binding inhibitors, dose response, biochemical, multiplex bead flow cytometry (AID 1340); conditions: GST-Rac1 beads, Bodipy-FL-GTP binding; at 100 µM (top of the series) unless noted
[6] = biological target: GTPase HRas (Homo sapiens) (UniProt P01112); test: activated Ras mutant GTP binding inhibitors, dose response, biochemical, multiplex bead flow cytometry (AID 1341;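 active = dose-response curve with midpoint inside the tested range, moderate steepness, significant amplitude and little compound fluorescence or bead-attachment interference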;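 note: GST-tagged constitutively activated Ras mutant immobilized on beads and multiplexed with other GTPases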)

Row | Compound | outcome [1] | fluorescence, percent of control (lower = inhibition) [2] | GTP binding, percent of control [3] | outcome [4] | GTP binding signal, raw median fluorescence (lower = inhibition) (MCF (arbitrary fluorescence units)) [5] | outcome [6]
1 | O=C(O)c1ccc(NS(=O)(=O)c2ccc3c(c2)C(=O)c2ccccc2C3=O)cc1 | inactive | 28.6% | 69% | inactive | 118 | inactive
2 | O=C(c1nnsc1S(=O)(=O)c1ccc(Cl)cc1)N1CCOCC1 | inactive | 39.7% | 77.4% | inactive | 289 | inactive
3 | CCOC(=O)Cn1nnnc1C(CC)N(Cc1cccs1)Cc1cc2ccc(OC)cc2[nH]c1=O (stereo not given) | inactive | 97.8% | 173% | inactive | 194 | inactive
4 | Cc1ccc(NCc2sc(C(=O)O)cc2C)cc1 | inactive | 63% | 86.6% | inactive | 35.4 | inactive
5 | COC(=O)c1cc(NC(=O)c2cccc(Cl)c2)c(=O)oc1/C=C/Nc1cc(C)cc(C)c1 | inactive | 193% | 237% | inactive | 563 | inactive
6 | Cc1ccc(Cc2cnc(NC(=O)/C(C#N)=C/c3ccc(-c4ccc([N+](=O)[O-])cc4)o3)s2)cc1 | inactive | 28.5% | 75.1% | inactive | 223 | inactive
7 | Cc1ccc(Nc2cc(C(=O)O)c3ccccc3n2)cc1C | inactive | 60.9% | 84.7% | inactive | 31.9 | inactive
8 | N#CCc1c(C#N)c(N)nc(N2CCN(C=O)CC2)c1C#N | inactive | 33.7% | 75.4% | inactive | 170 | inactive
9 | COc1ccc(C=O)cc1CSc1ncccc1C(=O)O | inactive | 61.6% | 88.9% | inactive | 33.8 | inactive
10 | OC(CNCCC1C=Nc2ccccc21)Cn1c2ccc(Cl)cc2c2cc(Cl)ccc21 (stereo not given) | inactive | 60.4% | 67.9% | inactive | 386 | inactive
11 | CCOc1ccc(Cn2c3ccc(OC)cc3c3nc4ccccc4nc32)cc1 | inactive | 114% [at 33.3 µM] | 127% [at 33.3 µM] | inactive | 242 | inactive
12 | CCOC(=O)Cn1c(=O)c2c(nc(N3CCCCC3)n2C)n(C)c1=O | inactive | 52.2% | 63.3% | inactive | 168 | inactive
13 | O=C(CSc1ccc2nnc(-c3ccccn3)n2n1)Nc1nccs1 | inactive | 28.8% | 61.7% | inactive | 124 | inactive
14 | Cc1nnc(N2CCOCC2)c2nn(-c3cccc(Cl)c3)c(C)c12 | inactive | 204% | 209% | inactive | 306 | inactive
15 | O=c1c2ccccc2nc2c3ccccc3c(NCc3ccccn3)nn12 | inactive | 33.4% | 68.8% | inactive | 167 | inactive
16 | Cc1cc(C)n2nc(SCCOc3ccccc3F)nc2n1 | inactive | 34.1% | 72.5% | inactive | 144 | inactive
17 | Cc1ccc(-c2cn3cccc(C)c3n2)cc1 | inactive | 35.6% | 86% | inactive | 167 | inactive
18 | Cc1cc([N+](=O)[O-])ccc1N=Nc1c(N)[nH]n(-c2ccccc2)c1=O | inactive | 38.4% | 85% | inactive | 225 | inactive
19 | Cc1ccccc1CNCc1ccc(C(=O)O)s1 | inactive | 61.7% | 87% | inactive | 32.5 | inactive
20 | O=C1OC(c2ccc(F)cc2)=C/C1=C\c1ccc([N+](=O)[O-])o1 | inactive | 49.1% | 91.4% | inactive | 283 | inactive
21 | COc1ccc(Cn2c(O)c(/C=N/NC(=O)c3cccnc3)c3ccccc3c2=O)cc1 | inactive | 17.2% | 68.9% | inactive | 63.7 | inactive
22 | O=C(O)C1CSC(CCc2ccccc2)N1 (stereo not given) | inactive | 98.5% | 125% | inactive | 87.7 | inactive
23 | Cc1c2cc(O)c(=O)cc-2oc2cc(O)c(O)cc12 | inactive | 5290% | 5530% | inactive | 5510 | inactive
24 | Cn1nc(C(F)(F)F)c(/C=N/OC(=O)c2ccccc2)c1SCc1ccc(Cl)cc1 | inactive | 98.8% | 181% | inactive | 175 | inactive
25 | CCCCN1C(=O)/C(=C/C=C2\N(C)c3ccccc3C2(C)C)SC1=S | inactive | 128% | 134% | inactive | 235 | inactive
26 | COc1ccccc1Oc1ccccc1C(=O)O | inactive | 100% | 239% | inactive | 271 | inactive
27 | O=C1CS/C(=N/N=C2C3CC4CC(C3)CC2C4)N1 | inactive | 48.5% | 68.2% | inactive | 214 | inactive
28 | CCC(C)NC(=O)CSc1nc2n[nH]c(C)c2c(=N)n1-c1ccc(OC)cc1 (stereo not given) | inactive | 36% | 48.9% | inactive | 111 | inactive

Row | Compound | outcome [1] | fluorescence, percent of control (lower = inhibition) [2] | GTP binding, percent of control [3] | outcome [4] | GTP binding signal, raw median fluorescence (lower = inhibition) (MCF (arbitrary fluorescence units)) [5] | outcome [6]
29 | Cc1[nH]c2ccccc2c1C(=O)CNc1nccs1 | inactive | 50.6% | 58% | inactive | 0 | inactive
30 | Cc1c(C(=O)N/N=C/c2ccc(-c3ccccc3[N+](=O)[O-])o2)sc(N)c1C#N | inactive | 37.4% | 49.1% | inactive | 157 | inactive
31 | CCOc1ccc(-n2c(-c3ccco3)n[nH]c2=S)cc1 | inactive | 56.1% | 112% | inactive | 107 | inactive
32 | CCOc1cccc(-c2nn3c(-c4ccco4)nnc3s2)c1 | inactive | 32.7% | 71.3% | inactive | 164 | inactive
33 | COc1cccc(-c2cc(C(F)(F)F)c(C#N)c(=O)[nH]2)c1 | inactive | 30% | 75.7% | inactive | 230 | inactive
34 | O=C(Cn1cnc2cc([N+](=O)[O-])ccc2c1=O)NCCc1ccc(F)cc1 | inactive | 35.9% | 80.9% | inactive | 182 | inactive
35 | COc1ccc2c(C)cc3nncn3c2c1 | inactive | 51.4% | 92.8% | inactive | 202 | inactive
36 | COc1ccc(C(=O)Nn2c(SCC(=O)c3ccccc3)nc3ccccc3c2=O)cc1 | inactive | 71.5% | 119% | inactive | 135 | inactive
37 | Cc1cc(C(=O)CN2C(=O)C(=O)N(Cc3ccccc3)C2=O)c(C)n1-c1ccccc1F | inactive | 34.9% | 81.4% | inactive | 260 | inactive
38 | O=C(CSc1nnc2c(n1)[nH]c1ccccc12)Nc1ccc(S(=O)(=O)Nc2ncccn2)cc1 | inactive | 33.3% | 72.8% | inactive | 148 | inactive
39 | COc1ccccc1N1CCN(S(=O)(=O)c2cccc(F)c2)CC1 | inactive | 49% | 62.4% | inactive | 213 | inactive
40 | Cc1ccc(CSc2nc3[nH]ncc3c(=O)[nH]2)cc1 | inactive | 37.4% | 80.6% | inactive | 173 | inactive
41 | Cc1ccc(NC(=S)Nc2ccc3nc(-c4ccccn4)c(-c4ccccn4)nc3c2)cc1C | inactive | 53.7% | 69% | inactive | 0 | inactive
42 | COc1ccc(S(=O)(=O)Cc2ccc(C(=O)N3CCN(c4cccc(C)c4C)CC3)o2)cc1 | inactive | 41.5% | 62.1% | inactive | 171 | inactive
43 | O=C(c1nn2c(C(F)(F)F)cc(-c3ccc(F)cc3)nc2c1Cl)N1CCOCC1 | inactive | 48.9% | 62.6% | inactive | 189 | inactive
44 | Cc1c(Cl)c([N+](=O)[O-])nn1Cc1ccc(C(=O)N/N=C\c2ccccn2)o1 | inactive | 38.5% | 53% | inactive | 95.4 | inactive
45 | O=c1[nH]c(N/N=C\c2ccc3c(c2)OCO3)nc2ccccc12 | inactive | 80.8% | 118% | inactive | 202 | inactive
46 | CCc1ccc(Sc2cc(C(=O)O)c3ccccc3n2)cc1 | inactive | 57.8% | 86% | inactive | 31 | inactive
47 | CCc1nnc(NC(=O)CCC(=O)N2CCN(c3ccccn3)CC2)s1 | inactive | 94% | 163% | inactive | 190 | inactive
48 | C/C(=N\NC(=O)CC1N=C(Cc2ccccc2)NNC1=O)c1ccc(Cl)cc1Cl (stereo not given) | inactive | 90.1% | 160% | inactive | 175 | inactive
49 | Cc1ccccc1COc1c(C)cccc1C(=O)O | inactive | 59.9% | 209% | inactive | 56.3 | inactive
50 | CC(C)Sc1nc(-c2ccccc2)cc(=O)[nH]1 | inactive | 88.8% | 156% | inactive | 170 | inactive
51 | Cn1c(/C(C#N)=C/c2ccncc2)nc2ccccc21 | inactive | 36.7% | 87.2% | inactive | 266 | inactive
52 | CCOc1cc(/C=C2\SC(=O)N=C2N)ccc1O | inactive | 40.7% | 81% | inactive | 174 | inactive
53 | N#C/C(=C\c1ccccc1)c1nc2ncccc2[nH]1 | inactive | 36.8% | 82.5% | inactive | 276 | inactive
54 | COc1cccc(CNCc2ccc(C(=O)O)s2)c1 | inactive | 61.9% | 84.8% | inactive | 32.9 | inactive
55 | O=C(Oc1c(Br)cc(C(=S)N2CCOCC2)cc1Br)c1ccc(Cl)cc1 | inactive | 29.7% | 85% | inactive | 217 | inactive
